Data on 65 molecules can be found in the supplement of paper PMC7858590.

± gives the standard deviation of the averaged measurements. In all, about 3,800 compounds were measured (“cell shape (eccentricity) Z-score vs DMSO control”: median about 1.1, lowest 2% from about -4.7 on). The entries come from a sample that favours the lowest values as a whole.

For this test, the system named is human monocyte-derived macrophages (M0). The test can be described thus: cell shape (eccentricity) Z-score vs DMSO control; higher = more elongated, M2-like morphology. The note with it: 20 µM; 24 h; macrophage state: M0 (M-CSF). The method, then:
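Primary human monocyte-derived macrophages (M-CSF differentiated, pooled from 4 donors, 5000 cells/well in 384-well plates) were treated with each compound at 20 uM for 24 h, then fixed and stained with phalloidin/DAPI and imaged on an Opera Phenix (6 fields, about 1000 cells/well). Cell eccentricity was measured with CellProfiler, and a Z-score (t-test) was computed against 4 DMSO control wells in the same row. Negative values mean round (M1-like) cells and positive values mean elongated (M2-like) cells; the paper's hit cutoffs are Z <= -4 (M1) and Z >= 6 (M2). Scale: negative = round, M1-like.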
Consider `CC(=O)O[C@@H]1CC2C(C)(C)C(=O)C=C[C@]2(C)C2CC[C@]3(C)C(=CC(=O)O[C@H]3c3ccoc3)[C@@]21C` (stereo not given in full), for which the “cell shape (Z-score)” value was -6.06.

For `CC(C)[C@]12O[C@H]1[C@@H]1O[C@]13[C@]1(O[C@H]1CC1C4=C(CC[C@@]13C)C(=O)OC4)[C@@H]2O` (stereo not given in full), the “cell shape (Z-score)” value was 8.48.

Take `c1ccc(CCCN2CCN(CCOC(c3ccccc3)c3ccccc3)CC2)cc1`: the “cell shape (Z-score)” value came out at 4.69.

On to `CCCCC/C=C\C/C=C\C/C=C\C/C=C\CCCC(=O)NCc1ccc(O)c(OC)c1`, for which the “cell shape (Z-score)” value was -0.144.

For the molecule `C=CCC1(C(C)CCC)C(=O)N=C(S)NC1=O` (stereo not given), the “cell shape (Z-score)” value is 2.85.

With `O=C1c2ccccc2C(=O)c2ccccc21`, the “cell shape (Z-score)” value was found to be 1.99.

As for `CC(C)CC1C(=O)N2CCC[C@H]2C2(O)O[C@](NC(=O)C3C=C4c5cccc6[nH]c(Br)c(c56)C[C@H]4N(C)C3)(C(C)C)C(=O)N12` (stereo not given in full), the “cell shape (Z-score)” value came out at 4.71.

As to `CCCn1c(C)c(C(=O)c2cccc3ccccc23)c2ccccc21`, the “cell shape (Z-score)” value is 1.57.

On to `CC(C)(C)c1cc(C=C(C#N)C#N)cc(C(C)(C)C)c1O`, for which the “cell shape (Z-score)” value was -0.65.

On to `CC(C)(O)c1cc(O)c2c(c1)CCC1C(C)(C(=O)O)CCCC21C` (stereo not given), for which the “cell shape (Z-score)” value turned out to be 0.93.

With `Fc1ccc(C(OCCN2CCN(CCCc3ccccc3)CC2)c2ccc(F)cc2)cc1`, the “cell shape (Z-score)” value was determined as -0.302.

As to `Cc1c(C(=O)c2cccc3ccccc23)c2cccc3c2n1[C@H](CN1CCOCC1)CO3`, the “cell shape (Z-score)” value is -5.15.

On to `CC(=O)O[C@@H](c1nc2ccccc2c(=O)n1[C@@H]1C[C@@]2(OC1=O)c1ccccc1N1C(=O)[C@H](C)N(O)[C@@H]12)C(C)C`, for which the “cell shape (Z-score)” value is 2.14.

Turning to `N#CC(C#N)=Cc1cc(O)c(O)c([N+](=O)[O-])c1`, the “cell shape (Z-score)” value came out at -0.026.

Take `CC(C)(O)/C=C/C(=O)[C@](C)(O)C1[C@H](O)C[C@@]2(C)C3CC=C4C(CC(=O)C(=O)C4(C)C)[C@]3(C)C(=O)C[C@]12C` (stereo not given in full): the “cell shape (Z-score)” value was -23.9.

In the case of `CO[C@@H]1[C@H](O)[C@@H](O[C@@H]2C[C@H]3CC[C@@H]4C(CC[C@]5(C)[C@@H](C6=CC(=O)OC6)CC[C@]45O)[C@@]3(C)[C@H](O)C2)O[C@H](C)[C@@H]1O[C@@H]1O[C@H](CO)[C@@H](O)[C@H](O)[C@H]1O` (stereo not given in full), the “cell shape (Z-score)” value was -2.59 ± 0.87.

Consider `Cc1ccc2c(c1)Cc1c(C(=O)NC3CCCCC3)nn(-c3ccc(Cl)cc3Cl)c1-2`, for which the “cell shape (Z-score)” value is 2.43.

For the molecule `CC1=CC(=O)c2c(O)cccc2C1=O`, the “cell shape (Z-score)” value was -4.68.

`COc1cc2c(c(OC)c1OC)-c1ccc(OC)c(=O)cc1C(NC(C)=O)CC2` (stereo not given): the “cell shape (Z-score)” value came out at 8.73.

Consider `Cc1c(C(=O)c2cccc3ccccc23)c2cccc3c2n1[C@@H](CN1CCOCC1)CO3`, for which the “cell shape (Z-score)” value was 3.85.

For the molecule `C=C1[C@@H](C)[C@H]2[C@H](Cc3ccccc3)NC(=O)[C@]23OC(=O)/C=C/[C@H](O)CCC[C@@H](C)C/C=C/[C@H]3[C@@H]1O`, the “cell shape (Z-score)” value is -24.4.

Consider `CC[C@@H](C(=O)[C@@H](C)[C@@H](O)[C@H](C)[C@@H]1O[C@@H]([C@@H](CC)C(=O)O)CC[C@@H]1C)[C@H]1OC2(C=C[C@@H](O)[C@]3(CC[C@@](C)(C4CC[C@](O)(CC)[C@H](C)O4)O3)O2)[C@H](C)C[C@@H]1C` (stereo not given in full), for which the “cell shape (Z-score)” value is 1.16.

With `COc1ccc2c3c([nH]c2c1)[C@H](CC(C)C)N1C(=O)[C@H](CCC(=O)OC(C)(C)C)NC(=O)[C@@H]1C3`, the “cell shape (Z-score)” value is 9.45.

Turning to `CCCN(CCC)C1CCc2c(OC)cccc2C1C` (stereo not given), the “cell shape (Z-score)” value was 4.87.

On to `CN1c2ccccc2C(NCCCCCCC(=O)O)c2ccc(Cl)cc2S1(=O)=O` (stereo not given), for which the “cell shape (Z-score)” value amounted to 0.787.

For the molecule `CC1(C)C(=O)C=C[C@@]2(C)C1C[C@@H](O)[C@]1(C)C2CC[C@@]2(C)[C@H](c3ccoc3)OC(=O)[C@H]3O[C@]321` (stereo not given in full), the “cell shape (Z-score)” value came to 1.86.

In the case of `CC(=Cc1csc(C)n1)[C@H]1C[C@@H]2O[C@]2(C)CCC[C@H](C)[C@H](O)[C@@H](C)C(=O)C(C)(C)[C@@H](O)CC(=O)O1`, the “cell shape (Z-score)” value was 0.111.

With `COc1cc([C@@H]2c3cc4c(cc3[C@H](OC(C)=O)[C@H]3COC(=O)[C@H]23)OCO4)cc(OC)c1OC`, the “cell shape (Z-score)” value amounted to 9.18.

As for `O=c1[nH]c2ccccc2n1CCCN1CCC(n2c(=O)[nH]c3cc(Cl)ccc32)CC1`, the “cell shape (Z-score)” value was -1.03.

Consider `COc1ccc2c(c1O)-c1cc(O)cc3c1[C@@H](C2)N(C)CC3`, for which the “cell shape (Z-score)” value is 0.611.

Consider `CC(C)c1c(CN(C)C(C)Cc2ccccc2)n(C)n(-c2ccccc2)c1=O` (stereo not given), for which the “cell shape (Z-score)” value stood at 2.2.

On to `CN(C)C(=O)Oc1cc(OC(=O)N(C)C)cc(C(O)CNC(C)(C)C)c1` (stereo not given), for which the “cell shape (Z-score)” value is 2.11.

Consider `Fc1ccc(C(OCCN2CCN(CC=Cc3ccccc3)CC2)c2ccc(F)cc2)cc1`, for which the “cell shape (Z-score)” value was -4.91.

With `CC(N)Cn1ccc2cc(F)c(Cl)cc21` (stereo not given), the “cell shape (Z-score)” value worked out at 0.211.

As for `C[C@]12CCC3C(CC[C@]4(O)C[C@@H](O)CC[C@]34C=O)[C@@]1(O)CCC2C1=CC(=O)OC1` (stereo not given in full), the “cell shape (Z-score)” value is -3.05.

`O=C(Cc1ccc(Cl)c(Cl)c1)N1CCCCC1CN1CCCC1` (stereo not given): the “cell shape (Z-score)” value was determined as -0.746.

Regarding `C[C@H]1O[C@@H](O[C@H]2CC[C@]3(CO)C4CC[C@]5(C)[C@@H](C6=CC(=O)OC6)CC[C@]5(O)[C@@H]4CC[C@H]3C2)[C@H](O)[C@H](O)[C@@H]1O[C@@H]1O[C@H](CO)[C@@H](O)[C@H](O)[C@H]1O` (stereo not given in full), the “cell shape (Z-score)” value was -6.

As for `CCNC(=O)C1OC(n2cnc3c(N)ncnc32)C(O)C1O` (stereo not given), the “cell shape (Z-score)” value was 4.21.

For `CN1C[C@H](C(=O)N[C@]2(C)O[C@@]3(O)[C@@H]4CCCN4C(=O)[C@H](Cc4ccccc4)N3C2=O)C[C@@H]2c3cccc4[nH]cc(c34)C[C@H]21`, the “cell shape (Z-score)” value turned out to be 3.57.

As to `COc1ccc2c(c1)[nH]c1c(C)nccc12`, the “cell shape (Z-score)” value is -5.5.

For the molecule `c1ccc2c(c1)[I+]c1ccccc1-2`, the “cell shape (Z-score)” value was -7.52.

With `CN([N+][O-])c1cc(O)ccc1O`, the “cell shape (Z-score)” value was -4.54.

Take `O=C1NCN(c2ccccc2)C12CCN(CCCOc1ccc(F)cc1)CC2`: the “cell shape (Z-score)” value is 1.17.

As to `C[C@H]1O[C@@H](O[C@H]2CC[C@]3(CO)C4CC[C@]5(C)[C@@H](C6=CC(=O)OC6)CC[C@]5(O)C4CC[C@H]3C2)[C@H](O)[C@H](O)[C@@H]1O` (stereo not given in full), the “cell shape (Z-score)” value was 1.31.

On to `C=CCN1C[C@H](C)N([C@H](c2ccc(C(=O)N(CC)CC)cc2)c2cccc(O)c2)C[C@H]1C`, for which the “cell shape (Z-score)” value worked out at 1.38.

On to `CCOC(=O)c1ncn2c1CN(C)C(=O)c1cc(N=[N+]=[N-])ccc1-2`, for which the “cell shape (Z-score)” value is 2.52.

Take `O=c1[nH]c2ccccc2n1C1CCN(CCCC(c2ccc(F)cc2)c2ccc(F)cc2)CC1`: the “cell shape (Z-score)” value is -6.33.

Consider `C[C@@]12C[C@@H](c3ccoc3)OC(=O)C1CC[C@]1(C)[C@H]2[C@H]2C=C[C@]1(O)C(=O)O2` (stereo not given in full), for which the “cell shape (Z-score)” value worked out at -0.795.

As for `CC(=O)O[C@@H]1C[C@@]2(C)[C@H](c3ccoc3)C[C@H]3O[C@]32[C@]2(C)C(=O)C(=O)C3C(C)(C)C(=O)C=C[C@]3(C)C12` (stereo not given in full), the “cell shape (Z-score)” value stood at -3.62.

Regarding `O=c1ccc2cc(O[C@@H]3O[C@H](CO)[C@@H](O)[C@H](O)[C@H]3O)c(O)cc2o1`, the “cell shape (Z-score)” value is 2.48.

Regarding `C(=C\c1ccccc1)/CN1CCN(CCOC(c2ccccc2)c2ccccc2)CC1`, the “cell shape (Z-score)” value was -5.62.

With `C=C[C@H]1C[N@@]2CC[C@H]1C[C@H]2[C@H](O)c1ccnc2ccccc12`, the “cell shape (Z-score)” value was 2.46.

As to `c1cncc(C2=NCCC2)c1`, the “cell shape (Z-score)” value was 0.998.

Turning to `CC(C)(O)CCC(=O)[C@](C)(O)[C@H]1[C@H](O)C[C@@]2(C)[C@@H]3CC=C4C(C=C(O[C@@H]5O[C@H](CO)[C@@H](O)[C@H](O)[C@H]5O)C(=O)C4(C)C)[C@]3(C)C(=O)C[C@]12C` (stereo not given in full), the “cell shape (Z-score)” value was determined as 1.51.

For the molecule `CN1CCc2cc3c(cc2[C@H]1C1OC(=O)c2c1ccc1c2OCO1)OCO3` (stereo not given in full), the “cell shape (Z-score)” value is 0.327.

`C/C=C/c1ccc2c(c1)OCO2`: the “cell shape (Z-score)” value was 2.7.

With `Cc1c([N+](=O)[O-])oc2ccc3ccccc3c12`, the “cell shape (Z-score)” value was -0.364.

Turning to `CC12C(=O)OC(=O)C1(C)C1CCC2O1` (stereo not given), the “cell shape (Z-score)” value was -12.8.

Consider `O=C(N[C@H]1CN2CCC1CC2)c1ccc(Cl)cc1`, for which the “cell shape (Z-score)” value turned out to be 1.37.

Regarding `CC(=O)O[C@H]1C[C@@H](OC(C)=O)C(C)(C)C2C[C@@H](OC(C)=O)[C@]3(C)C(CC[C@@]4(C)[C@H](c5ccoc5)C(=O)[C@H]5O[C@]543)[C@]21C` (stereo not given in full), the “cell shape (Z-score)” value was 0.275.

Regarding `CC(C)NCC(O)c1ccc(N)c(C#N)c1` (stereo not given), the “cell shape (Z-score)” value was -0.285.

For `Clc1ccc(C(OCCN2CCCCC2)c2ccccc2)cc1` (stereo not given), the “cell shape (Z-score)” value was 9.16.

With `O=C1Nc2ccccc2C2(CCN(CCc3ccc(C(F)(F)F)cc3)CC2)O1`, the “cell shape (Z-score)” value worked out at -0.107.

For the molecule `COc1cc(Br)c(OC)c2c1C(CN)C2` (stereo not given), the “cell shape (Z-score)” value was -4.96.

Take `C(=Cc1ccccc1)CN1CCN(CCOC(c2ccccc2)c2ccccc2)CC1`: the “cell shape (Z-score)” value was 1.98.
